MLL AF4-AF9 inh: inhibitors of human MLL-AF4/AF9 interaction; AlphaScreen, biotin-AF4 peptide binding to FLAG-AF9; inhibition, % at 10 µM; 0.47% of 350,000 active; P42568;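 active means every replicate reaching a set inhibition limit, whatever the replicate mean, cut at about 25% in these data; inconclusive means mean inhibition reaches that limit but some replicates miss it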;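 further: 0% = plate neutral control median and 100% = total signal loss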
Target sequence (P42568 whole entry, looked up): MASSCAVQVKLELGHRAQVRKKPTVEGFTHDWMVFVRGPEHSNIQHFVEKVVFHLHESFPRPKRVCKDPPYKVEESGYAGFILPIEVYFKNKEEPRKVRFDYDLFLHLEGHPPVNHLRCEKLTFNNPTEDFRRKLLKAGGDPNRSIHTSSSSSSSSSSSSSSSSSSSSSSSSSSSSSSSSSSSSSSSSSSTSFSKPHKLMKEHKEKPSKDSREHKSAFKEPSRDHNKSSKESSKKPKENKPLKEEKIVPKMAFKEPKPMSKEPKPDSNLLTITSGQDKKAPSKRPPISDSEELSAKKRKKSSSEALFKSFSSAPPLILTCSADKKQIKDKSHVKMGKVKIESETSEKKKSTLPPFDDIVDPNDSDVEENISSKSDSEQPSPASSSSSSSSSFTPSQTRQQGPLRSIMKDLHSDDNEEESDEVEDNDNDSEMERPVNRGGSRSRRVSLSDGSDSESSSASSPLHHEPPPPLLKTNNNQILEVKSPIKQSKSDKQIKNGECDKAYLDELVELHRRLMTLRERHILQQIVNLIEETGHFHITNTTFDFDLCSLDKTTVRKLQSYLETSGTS
MITF act: activators of MITF-driven TRPM1 promoter activity in SK-MEL-5 cells. SK-MEL-5 TRPM1-promoter luciferase, 24 h; % of positive control, neutral wells = 0. activation, % at 12.5 µM. 0.75% of 300,000 active. AID 588334;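 active means mean activation of at least 80% with every replicate also reaching 80%; inconclusive means mean reaches 80% but some replicate falls short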;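 further: 0% = neutral control wells and 100% = parthenolide positive control wells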
rRNA inh HTS: inhibitors of bacterial rRNA selective over humanized ribosomes | GFP signal change (wild-type ribosome), % (concentration not given with the values) | 1.6% of 350,000 active | E. coli WT GFP vs humanized-ribosome RFP mutants, fluorescence, 24 h; active compounds read low; DMSO median 0, no signal -100 | AID 720706;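 active means significant combined selectivity score with lowered wild-type GFP, culture density cut under 30%, mutant RFP and density less affected; inactive means any of these conditions unmet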
esBAF inh: inhibitors of esBAF chromatin remodeling in mouse ES cells; Bmi1-luciferase knock-in reporter, 24 h; 100% = twice the neutral-well signal; 2% of 350,000 active; reporter increase, % at 12.5 µM; AID 602393; in the data active means activation above about 40%; inconclusive means no clear call, values can overlap the other calls;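 further: 0% = median of the plate's neutral control wells and 100% = double that signal; a rise in the Bmi1 reporter signal indicates esBAF inhibition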
Wnt bcat act: activates Wnt/beta-catenin signaling in a reporter cell assay; activation, % at 9.35 µM; activator, plate reader; 1.2% of 300,000 active; AID 743398; in the data active means activation above about 30%, passing the limit was not always enough; inconclusive means no clear call, values can overlap the other calls;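 further: 0% = neutral control wells and 100% = positive control wells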
* hit, by the source's call; ? = inconclusive; nt = no result shown. The list is not random: actives were taken first. Their share in the collection is about 3.7%.

SMILES	MLL AF4-AF9 inh	MITF act	rRNA inh HTS	esBAF inh	Wnt bcat act
O=C(COc1cc(F)ccc1[N+](=O)[O-])Nc1ccc(N2CCOCC2)cc1	3.1	0.0	7.5	nt	1.8
Cc1cc(C)n(-c2nc(NCCN(C)C)c3c4c(sc3n2)COC(C)(C)C4)n1	1.9	nt	-32.0*	nt	6.5
O=C(c1ccccc1)c1cc2ccccc2oc1=O	-1.3	29.0	-1.1	48.4	-1.5
CCc1ccc(C(=O)COC(=O)CNC(=O)c2ccc(Br)o2)cc1	-0.6	1.9	-21.9*	4.0	0.7
OC[C@@H]1CN(Cc2ccccc2)C[C@H](n2cnc3c(NCc4ccc(F)cc4)ncnc32)O1	3.4	nt	nt	46.0*	nt
CO[C@H]1CN(C)C(=O)c2ccc(NC(C)=O)cc2OC[C@H](C)N(C(=O)CN(C)C)C[C@@H]1C	nt	nt	1.8	-5.2	nt
Cc1ccc(O)c(-c2cc(-c3ccccc3F)[nH]n2)c1	nt	25.7	nt	nt	nt
S=C(c1ccc(-c2ccc(Br)cc2)o1)N1CCCCC1	2.9	71.5	-19.8	48.4*	46.1*
O=C(NN=C1CCN(Cc2ccccc2)CC1)c1ccccc1O	-0.8	1.7	nt	nt	-1.3
COc1ccc(/C=C/c2noc(-c3ccccc3O)n2)cc1	nt	97.6*	nt	nt	nt
Cc1cccc(S(=O)(=O)N2CCCCN3[C@H](CO)[C@@H](c4ccc(C#CC(C)C)cc4)[C@H]3C2)c1	1.3	nt	-29.1	nt	nt
COc1ccc(C(C#N)=C2C=CC(=NO)C(C)=C2Cl)cc1	-2.3	2.9	-5.4	nt	2.1
Cc1nc(SCc2nc3ccc(Br)cc3[nH]2)c2oc3ccccc3c2n1	2.1	15.1	-7.2	-3.7	0.2
O=C(CCc1nnc(-c2ccccc2)o1)NC1CCCCC1	?	?	3.3	47.7*	8.4
COc1ccc(CN2C[C@@H](CO)O[C@@H](n3cnc4c(N5CCN(C)CC5)ncnc43)C2)cc1	2.2	nt	1.6	-0.6	-2.2
CC(C)(C)C(=O)NC(=S)NCCc1ccccc1	nt	60.8	nt	43.5*	-0.4
CC(NC(=O)c1ccccc1Cl)C(=O)O (configuration not stated)	nt	-3.3	20.2	-4.8	nt
CC1OC1c1ccc(-c2ccc(C3OC3C)cc2)cc1 (configuration not stated)	0.6	90.2*	-8.6	76.7*	18.1
O=C(C[C@@H]1CC[C@H]2[C@@H](COC[C@@H](O)CN2C(=O)c2ccccc2)O1)NCc1cccc(F)c1	-9.4	nt	-1.2	-6.7	nt
CN(CCCC1CCCC1)C(=O)CCc1nnc(-c2ccccc2)o1	47.5*	78.6	-47.6	83.6*	9.8
O=C(Nc1nc2ccccc2n1CCN1CCCC1)c1ccc(Cl)cc1	nt	nt	nt	48.4*	2.9
C(=N\Nc1nc2ccccc2[nH]1)/c1cccc2nccnc12	5.7	nt	-31.4*	11.9	2.8
COc1ccc(NC(=O)N(C)C[C@@H]2OCc3ccccc3-c3c(n(C)c4ccccc34)C(=O)N([C@H](C)CO)C[C@H]2C)c(OC)c1	13.2	nt	1.2	1.5	-7.8
CCN(CC)S(=O)(=O)c1cc(NC(=O)C(C)Nc2ccccc2N2CCOCC2)ccc1C (configuration not stated)	8.9	-4.7	-20.7	5.6	-1.6
COc1ccc(C2CC(c3ccncc3)=NN2c2ccc(S(N)(=O)=O)cc2)cc1 (configuration not stated)	-21.0	43.9	-9.8	82.6*	0.7
SMILES	MLL AF4-AF9 inh	MITF act	rRNA inh HTS	esBAF inh	Wnt bcat act
O=C(N/N=C/c1ccccc1O)c1cccc2ccccc12	3.4	nt	-35.5*	-49.1	-0.3
CN1/C(=C\C(=O)COC(=O)c2ccc(O)cc2)C(C)(C)c2ccccc21	-27.1	-15.3	-34.4	-5.0	-8.6
O=C(Nc1ccc(Cl)cc1F)c1ccccc1Br	nt	65.4	nt	nt	49.2*
N/C(=N\OC(=O)c1ccc2ccccc2c1)c1ccc(Br)cc1	-5.4	24.1	nt	nt	7.3
CCCOC(=O)c1ccc(NC(=O)C(=O)NCC2CCCO2)cc1 (configuration not stated)	-82.7	39.8	16.8	nt	-1.5
COc1ccccc1CC(=O)Nc1cccc(C)n1	-7.5	-3.3	4.7	-1.4	0.7
COc1ccc(/C=N/NC(=O)c2nc(Cl)c(Cl)c(N)c2Cl)cc1COc1ccc(F)cc1F	nt	-16.5	nt	9.0	-1.2
COc1ccc2[nH]c(=O)c(CN(CCO)S(=O)(=O)c3ccc(C)cc3)cc2c1	-6.3	6.6	-23.6*	nt	-1.5
CCOC(=O)CNC(=O)c1ccc(Cl)s1	-1.7	-8.9	10.6	-6.4	-0.4
Cc1cc(C)n(CC(=O)O)c(=O)c1[N+](=O)[O-]	-2.1	-0.4	9.0	nt	35.3*
CC(C)Nc1c(N)c(=O)oc2ccccc12	nt	nt	nt	3.2	nt
O=C(O)c1cccc(S(=O)(=O)NCCc2ccccc2)c1	-1.2	2.4	10.7	nt	0.1
CC1CC1C(=O)OCC(=O)NC(=O)NC12CC3CC(CC(C3)C1)C2 (configuration not stated)	3.7	?	-6.0	nt	-0.7
O=S(=O)(Nc1cccc(-c2ccc(N3CCCCCC3)nn2)c1)c1ccccc1F	-0.9	71.7	-7.5	nt	25.7
CC(=O)Nc1ccc(NC(=O)C(C)OC(=O)C2(c3ccc(Cl)cc3)CCCC2)cc1 (configuration not stated)	1.1	-12.0	0.5	nt	-0.4
O=C(CN(C(=O)c1csnn1)c1cccc2c1CCCC2)NC1CCCC1	-3.1	4.8	14.3	-9.1	0.1
Cc1ccc(NCCC(=O)c2cccs2)cc1Cl	nt	28.9	nt	54.7*	18.6
COc1cccc2cc(C(=O)NCc3ccco3)c(=Nc3ccc(C(=O)O)cc3)oc12	-1.4	34.5	15.4	33.9	-1.6
CCOc1ccc(NC(=O)CN(C)CC(=O)Nc2ccc(Br)cc2F)cc1OCC	1.5	-6.0	-28.5*	-7.9	-1.1
CN(CCO)S(=O)(=O)c1ccc2c(c1)C(=NNC(N)=O)c1cc(S(=O)(=O)N(C)CCO)ccc1-2	-8.5	0.2	8.2	-2.3	46.0*
CCCCn1c(N)c(N(CCC(C)C)C(=O)CSc2nc3ccccc3n2C)c(=O)[nH]c1=O	-4.2	0.2	3.4	-2.4	-1.4
CCC(=O)N[C@@H]1CC[C@H](CC(=O)NCC2CCCCC2)O[C@@H]1CO	-0.7	nt	2.1	1.0	nt
CC(=O)Nc1ccc(NC(=O)C(C)OC(=O)[C@@H]2CCCN2C(=O)c2cccs2)cc1 (some centres not stated)	4.5	-6.6	-1.9	-7.3	0.2
Cc1ccc2c(c1)-c1c(ssc1=S)C(C)(C)N2C(=O)CSC1=NCCS1	?	-7.6	-26.1*	3.3	-4.2
CC(C)Cn1cnc2c(c1=N)C(c1ccccc1)C1=C(CC(C)(C)CC1=O)O2 (configuration not stated)	nt	-6.0	-37.9*	nt	-0.7
Cc1cc(C(=O)COc2ccc(Cl)cc2Br)c(C)n1C	2.7	17.7	-45.5*	nt	3.7
O=C(CCC(=O)c1cccs1)NNC(=O)c1cccc(Cl)c1	-5.7	1.5	5.4	-1.6	-0.8
